Compound activity: PubChem, The Scripps Research Institute Molecular Screening Center
A selection: hits, their analogues and other compounds. The true share with any hit is near 2.3%.
CHO-K1 Ca PAM – nonselective activator or artifact in parental CHO-K1 calcium assay; ATP EC20, Fluo-8 calcium fluorescence; 0% at ATP EC20, 100% at ATP max; 0.02% of 360,000 active; AID 602247; activation, % at 3 µM;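 active means activation above the run cutoff, the mean activation of all test compounds plus 3 SD, cut at about 40% in these data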;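 further: peak over basal fluorescence ratio in a 140 s read after ATP addition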
M1 ag parental – counter-screen for M1 agonists: effect in parental CHO-K1 cells; activation, % at 3 µM; Fluo-8 calcium fluorescence; scaled to maximal ATP response, vehicle zero; AID 602248; 0.48% of 360,000 active; in the data active means activation above about 15%;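 further: untransfected CHO-K1 host cells lacking M1 receptor as counterscreen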
CHRM1 PAM – potentiates human M1 receptor response to acetylcholine; P11229; CHO-K1 hM1, Fluo-8 calcium fluorescence, ACh EC20; 0% = ACh EC20, 100% = maximal ACh; activation, % at 3 µM; 0.088% of 360,000 active; in the data active means activation above about 19%, passing the limit was not always enough
Target sequence (P11229 whole entry, looked up): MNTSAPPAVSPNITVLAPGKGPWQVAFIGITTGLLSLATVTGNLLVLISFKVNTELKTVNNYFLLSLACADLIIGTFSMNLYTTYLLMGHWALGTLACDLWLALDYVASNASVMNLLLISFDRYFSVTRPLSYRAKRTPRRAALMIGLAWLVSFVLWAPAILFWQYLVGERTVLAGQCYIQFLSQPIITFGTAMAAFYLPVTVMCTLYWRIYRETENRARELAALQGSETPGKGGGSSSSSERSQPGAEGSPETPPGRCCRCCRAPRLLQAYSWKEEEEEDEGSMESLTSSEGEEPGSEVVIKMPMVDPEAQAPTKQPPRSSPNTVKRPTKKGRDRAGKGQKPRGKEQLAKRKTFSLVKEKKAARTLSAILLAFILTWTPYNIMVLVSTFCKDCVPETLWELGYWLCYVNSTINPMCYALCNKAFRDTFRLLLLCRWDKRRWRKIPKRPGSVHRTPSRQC
CHO-K1 Ca antag – counter-screen for M1 antagonists: effect in parental CHO-K1 cells; AID 602250; 0.6% of 360,000 active; ATP-induced calcium, Fluo-8 fluorescence; inhibition, % at 3 µM;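 active means inhibition above a per-plate cutoff, the plate's mean sample inhibition plus 3 SD, cut at about 24% in these data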
CHRM1 agonist – activates human CHRM1 receptor; P11229; CHO-K1 hM1, Fluo-8 calcium fluorescence, agonist mode; 0% DMSO, 100% acetylcholine EC100; activation, % at 3 µM; 0.33% of 360,000 active; AID 588814;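 active means activation above the run's mean compound activation plus 3 SD, cut at about 16% in these data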;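 further: peak over basal fluorescence ratio within a 140 s kinetic read after compound addition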
CHRM1 antagonist – blocks human M1 muscarinic receptor | AID 588852 | 1.3% of 360,000 active | CHO-K1 hM1, Fluo-8 calcium fluorescence, ACh EC80 antagonist | inhibition, % at 3 µM | P11229;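 active means percent inhibition above its own plate's cutoff, namely the mean of that plate's compound wells plus 3 SD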;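 further: peak over basal fluorescence ratio during 140 s after agonist addition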
Of the large screens only hits and unclear results are named; the others gave an inactive call.

COc1ccc(C2/C(=C(\O)c3ccc4c(c3)CC(C)O4)C(=O)C(=O)N2Cc2cccnc2)c(OC)c1 (centres undefined)	none
O=C(CN1CCN(Cc2ccccc2)CC1)Nc1cccc(C(F)(F)F)c1	CHO-K1 Ca antag 26
CC(C)(C)OC(=O)N1CCC(c2cc(=O)n3[nH]cc(C(=O)Nc4ccc(F)c(Cl)c4)c3n2)CC1	none
CCc1ccc(Nc2cc(=O)n(C3CCCCC3)c(=O)[nH]2)cc1	M1 ag parental 19, CHRM1 agonist 20
CC(C)C[C@@H]1CN=C(N)N1C[C@@H]1CCCN1C[C@@H](C(C)C)N1C[C@@H](Cc2ccccc2)N(CCCC2CCCC2)C1=N	none
O=C(COC(=O)Cc1ccc(S(=O)(=O)N2CCOCC2)s1)Nc1ccc(OC(F)F)cc1	none
Cc1ccc(S(=O)(=O)N(C)C[C@@H]2OCc3cnnn3CCCC(=O)N([C@@H](C)CO)C[C@H]2C)cc1	none
CN(Cc1ccc(OC(F)F)cc1)C(=O)c1ccc(S(=O)(=O)N(C)c2ccccc2)cc1	none
OCCCCNCc1ccc(OCc2ccc(Cl)cc2Cl)cc1	CHRM1 antagonist 35.4
O=C1c2ccccc2C(=O)N1CC(=O)N1c2ccccc2Sc2ccc(C(F)(F)F)cc21	none
CN(C)CCN(Cc1ccccc1)c1ccnc(N(C)C)c1C#N	none
CCS(=O)(=O)c1ccc2oc(SCC(=O)NC(C)C3CC4CCC3C4)nc2c1 (centres undefined)	CHO-K1 Ca antag 25
COc1ccc(S(=O)(=O)N2CCOC2CNC(=O)C(=O)NCCCN2CCOCC2)cc1OC (centres undefined)	none
COc1ccc(CNC(=O)CN(c2ccccc2)S(=O)(=O)c2ccccc2[N+](=O)[O-])cc1	none
COc1ccc(S(=O)(=O)N(C)C[C@@H]2OCc3cnnn3CCCC(=O)N([C@@H](C)CO)C[C@@H]2C)cc1	CHRM1 PAM 28
CCCc1nc2c3ccccc3ccn2c1Cc1cccc(F)c1	CHRM1 antagonist 56
CC(=O)Nc1ccc(S(=O)(=O)NCCC(=O)NNC(=O)c2ccccc2O)cc1	none
Cc1nc2ccccc2n1Cc1ccccc1Br	M1 ag parental 23.2
CN1C2CCC1CC(NC(=O)CSc1ccc(Cl)cc1)C2 (centres undefined)	CHRM1 antagonist 53
CN1C(CC(=O)Nc2ccc(Cl)cc2Cl)c2ccccc2CC1(C)C (centres undefined)	CHRM1 antagonist 34
OC(CNCc1ccccc1)(c1ccccc1)c1ccccc1	M1 ag parental 15
CCCCNc1ccc2c3c(cccc13)C(=O)N(CCCC)C2=O	M1 ag parental 348.0, CHO-K1 Ca antag 92.6, CHRM1 agonist 295.9, CHRM1 antagonist 90.3
Cc1ccc(-c2c3c(=O)n(C)c(=O)n(C)c3cn2Cc2ccccc2)cc1	none
CCOC(=O)c1c(N2C(=O)Nc3ccccc3N2O)n[nH]c1-c1cccc(Cl)c1	CHO-K1 Ca antag 24
CC(=O)NN1C(=O)/C(=C/c2ccc(Br)o2)SC1=S	CHRM1 PAM 21.1
COC(=O)c1ccc(NC(=O)Cn2nc(-c3ccncc3)nc2SCC(=O)Nc2nccs2)cc1	CHRM1 antagonist 32.8
Cc1nc2sc(C(=O)Nc3ccccc3)c(N)c2c(C)c1[N+](=O)[O-]	none
CCOC(=O)c1ccc(NC(=O)COC)cc1	none
Cc1ccc(S(=O)(=O)CCC(=O)NCCN2C(=O)S/C(=C/c3ccc(F)cc3)C2=O)cc1	CHO-K1 Ca antag 26.0
O=C(NCCCN1CCCCC1)c1ccc2c(c1)NC(=O)c1ccccc1S2	CHRM1 antagonist 42.8
Cc1cccc(OCC(=O)NCC(=O)N/N=C/c2cc(Br)ccc2OCc2ccccc2)c1	M1 ag parental 18.4
Cc1ccc(Sc2c([N+](=O)[O-])c(C)nn2C)cc1	CHRM1 antagonist 88
O=C(CN1CCN(c2ccccn2)CC1)N1c2ccccc2Sc2ccc(C(F)(F)F)cc21	CHRM1 antagonist 31
Cc1ccccc1NC(=O)C1CCCN(S(=O)(=O)c2ccc3c(c2)C(C)(C)C(=O)N3C)C1 (centres undefined)	CHO-K1 Ca antag 30
CC(C)NC(=O)c1ccc2c(c1)N(Cc1ccccc1)C(=O)C(C)(C)O2	CHO-K1 Ca antag 24
COc1ccc(OCC(O)CNC(=O)Nc2cccc3ccccc23)cc1 (centres undefined)	none
COc1ccc(CC(=O)N(Cc2ccccc2)c2ccc(C)cc2)cc1OC	none
CCn1c(C)cs/c1=N\C(=S)Nc1ccccc1C	CHO-K1 Ca antag 24
Cc1ccn2c(-c3csc(NCc4ccccc4)n3)c(C)nc2c1	CHO-K1 Ca antag 25
